Laboratory results reported in PubChem BioAssay AID743449 (Broad Institute, 2014).
The whole screen tested about 9,900 compounds, of which about 90 (0.9%) were called active. Inconclusive results (about 2%) are left out. The sample as a whole holds a higher share of actives than the screen did. Values without a mark were called inactive.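 How the source made its calls: active means mean normalized replicate activity at least 50 and at least half of replicates each reaching 50; inconclusive means only one of the two criteria met; inactive means neither criterion met.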

Test: YAP1 pathway inhibitors via CTGF transcript, primary screen, DLD1 colon cancer cells, RT-qPCR, single point (AID 743449);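 further: 0% = neutral control wells and 100% = dasatinib control wells; higher means stronger suppression of CTGF expression like dasatinib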
Conditions: DLD1 CTGF mRNA qPCR, 24 h; at 12.5 µM; active compounds read high

Row | Structure (SMILES) | inhibition
1 | Cc1ccccc1-c1ccc([C@H]2[C@@H](CO)N3CCCCN(S(=O)(=O)Cc4ccccc4)C[C@@H]23)cc1 | 66% (active)
2 | COc1ccccc1C(=O)Nc1ccc2c(c1)C(=O)N(C)C[C@H](OC)[C@H](C)CN(C(C)=O)[C@H](C)CO2 | -22.7%
3 | Cc1ccc(S(=O)(=O)Nc2ccc3c(c2)C(=O)N([C@@H](C)CO)C[C@@H](C)[C@H](CN(C)S(=O)(=O)c2cccs2)OCCCC[C@H](C)O3)cc1 | -3.15%
4 | COc1ccc([C@H]2C/C=C\C[C@@H](c3ccc4c(c3)OCO4)NC(=O)[C@@H](c3ccccc3)CC(=O)N2)c(OC)c1 | 58.4% (active)
5 | CCC(=O)N1C[C@H](C)[C@@H](OC)CN(C)C(=O)c2ccc(NC(=O)CC(F)(F)F)cc2OC[C@@H]1C | -9.99%
6 | CS(=O)(=O)N1CC(=O)N2[C@H](C1)[C@H](c1ccc(C#Cc3ccc(F)cc3)cc1)[C@@H]2CO | -7.23%
7 | C[C@@H]1CN([C@@H](C)CO)C(=O)c2cccc(NC(=O)c3nc4ccccc4s3)c2O[C@@H]1CN(C)C(=O)Nc1ccc2c(c1)OCO2 | 13.9%
8 | CC(C)[C@H]1C(=O)N[C@H](c2cccc(Cl)c2)CC=CC[C@H](C)Oc2ccccc2C(=O)N1C (mixture of isomers) | -2.2%
9 | CN1C(=O)c2cc(NC(=O)c3cccc(Cl)c3)ccc2OC[C@H]2O[C@H](CC(=O)NC3CCCCC3)CC[C@H]21 | -12.4%
10 | CN1C(=O)c2cc(NC(=O)Cc3cccs3)ccc2OC[C@@H]2O[C@@H](CC(=O)NCCc3ccncc3)CC[C@H]21 | 60.1% (active)
11 | C[C@H](CO)N1C[C@H](C)[C@H](CN(C)C(=O)Nc2ccc(C(F)(F)F)cc2)Oc2c(NC(=O)c3ccc(-c4nccs4)cc3)cccc2C1=O | -20.1%
12 | COCCNC(=O)c1cc2c(c(-c3cccc(C4=CCCCC4)c3)n1)[C@@H](CCO)N([S@](=O)C(C)(C)C)C2 | -10.8%
13 | CN1C(=O)c2cc(NC(=O)Cc3cccs3)ccc2OC[C@H]2O[C@H](CC(=O)NCCc3ccncc3)CC[C@@H]21 | -70.9%
14 | C/C=C/c1ccc([C@@H]2[C@H](CO)N(CC3CCCC3)C23CN(S(=O)(=O)CC)C3)cc1 | -25.3%
15 | COc1ccc2c3c([nH]c2c1)[C@H](CO)N(C(=O)c1ccccn1)CC31CCN(S(C)(=O)=O)CC1 | -21.9%
16 | O=C(Nc1ccc(F)cc1)N1CC(=O)N2[C@H](CO)[C@@H](c3ccc(C#Cc4cccnc4)cc3)[C@@H]2C1 | -8.94%
17 | COc1cccc(NC(=O)N[C@H]2CC[C@@H](CC(=O)N3CCN(C)CC3)O[C@@H]2CO)c1 | -6.95%
18 | COCC(=O)N1CC(=O)N2[C@H](CO)[C@H](c3ccc(C#CC4CC4)cc3)[C@H]2C1 | 25.9%
19 | COc1cccc(-c2ccc([C@H]3[C@H](C#N)N(C(=O)Cc4ccncc4)[C@H]3CO)cc2)c1 | -33.7%
20 | CC(=O)N1C[C@@H]2N[C@H](C1)C2c1ccc(-c2ccccc2)cc1 (stereo partly drawn) | -22.3%
21 | O=C(NCc1cccc(F)c1)[C@H]1[C@H](CO)[C@H]2Cn3c(ccc(-c4ccncc4)c3=O)[C@@H]1N2CC1CC1 | -29.8%
22 | Cc1cccc(S(=O)(=O)N[C@@H]2CC[C@@H](CCNC(=O)Nc3cc(F)ccc3F)O[C@H]2CO)c1 | -12.4%
23 | COc1ccc(S(=O)(=O)N(C)C[C@@H]2Oc3c(NC(=O)c4nc5ccccc5s4)cccc3C(=O)N([C@H](C)CO)C[C@H]2C)cc1 | 9.74%

Row | Structure (SMILES) | inhibition
24 | CCCN1C[C@H](C)[C@H](OC)CN(C)C(=O)c2ccc(NS(=O)(=O)c3cn(C)cn3)cc2OC[C@H]1C | -8.06%
25 | Cc1ccc(S(=O)(=O)N2CC[C@@H]3[C@H]2c2cc(-c4cccc(C(=O)N(C)C)c4)ccc2N[C@@H]3CO)cc1 | 68.4% (active)
26 | Cc1noc(C)c1NC(=O)N(C)C[C@@H]1Oc2cc(C#CCN(C)C)ccc2S(=O)(=O)N([C@H](C)CO)C[C@H]1C | -1.27%
27 | C[C@H](O)C#Cc1ccc([C@@H]2[C@H]3CN(C(=O)c4ccc5c(c4)OCO5)CCCCN3[C@H]2CO)cc1 | -48.5%
28 | CC(C)(C)S(=O)N1Cc2cc(C(=O)NCc3ccc4c(c3)OCO4)nc(-c3cccc(-c4cc5ccccc5o4)c3)c2[C@H]1CCO (stereo partly drawn) | 20.7%
29 | COc1ccccc1S(=O)(=O)N1CC[C@@H]2[C@H]1c1cc(-c3cccc(C#N)c3)ccc1N(C)[C@H]2CO | 62.1% (active)
30 | C[C@@H]1CCCCO[C@@H](CN(C)C(=O)Nc2ccccc2)[C@H](C)CN([C@@H](C)CO)C(=O)c2cc(NC(=O)Nc3ccccc3)ccc2O1 | 16.9%
31 | COc1ccccc1S(=O)(=O)N1CC[C@@H]2[C@@H](CO)N(C)c3ccc(-c4cccc(C#N)c4)cc3[C@@H]21 | 32%
32 | O=S(=O)(Cc1ccccc1)N1CC2(C1)[C@H](c1ccccc1)[C@H](CO)N2CC1CCCC1 | 63.5% (active)
33 | C/C=C/c1ccc([C@H]2[C@@H](CO)N(C(=O)Nc3ccccc3F)[C@H]2C#N)cc1 | 23.1%
34 | O=C(C[C@@H]1CC[C@@H]2[C@H](COC[C@H](O)CN2C(=O)c2ccc(F)cc2)O1)N1CCCCC1 | 4.67%
35 | COc1ccccc1C#Cc1ccc([C@H]2[C@H](CO)N3CCCCN(C(=O)C4CCC4)C[C@@H]23)cc1 | 68.7% (active)
36 | N#Cc1cccc(-c2ccc3c(c2)[C@@H]2[C@@H](CCN2S(=O)(=O)c2ccc(F)cc2)[C@H](CO)N3)c1 | 63% (active)
37 | CN(C)C(=O)c1cc2c(c(-c3cccc(C4=CCCCC4)c3)n1)[C@@H](CCO)N(S(C)(=O)=O)C2 | -7.52%
38 | CO[C@H](CN(C)S(=O)(=O)c1ccc(C)cc1)[C@@H](C)CN([C@@H](C)CO)S(=O)(=O)c1cccc(Cl)c1 | 6.82%
39 | CC(C)N(C[C@H]1N[C@H](CO)[C@H]1c1ccccc1)S(=O)(=O)c1ccccc1 | -1.38%
40 | CNC[C@H]1OCc2ccccc2-c2ccccc2C(=O)N([C@H](C)CO)C[C@H]1C | -6.87%
41 | CO[C@@H]1CC[C@@H]2CCOc3ccc(C#N)cc3C(=O)N(C)[C@H](C)C(=O)N(C)C[C@H]1O2 | -48.9%
42 | C[C@H]1CC=CC[C@@H](c2ccc(F)cc2)NC(=O)[C@H](Cc2ccccc2)N(C)C(=O)c2ccccc2O1 (mixture of isomers) | 64% (active)
43 | CS(=O)(=O)N1[C@@H](CO)[C@@H](c2ccccc2)C12CN(Cc1cc(F)ccc1F)C2 | 2.97%
44 | O=C(Nc1ccc2c(c1)[C@H]1C[C@@H](CC(=O)N3CCc4ccccc4C3)O[C@@H](CO)[C@H]1O2)c1ccc2c(c1)OCO2 | 61.8% (active)
45 | Cc1ccc(S(=O)(=O)Nc2ccc3c(c2)C(=O)N([C@H](C)CO)C[C@H](C)[C@@H](CN(C)S(=O)(=O)c2cccs2)OCCCC[C@H](C)O3)cc1 | -31%
46 | C[C@@H]1CN([C@H](C)CO)C(=O)Cc2cc(N(C)C)ccc2O[C@H]1CN(C)Cc1ccc(-c2ccccc2)cc1 | -24.6%

Row | Structure (SMILES) | inhibition
47 | O=C(C[C@H]1CC[C@H]2[C@@H](COC[C@@H](O)CN2C(=O)c2ccc3c(c2)OCO3)O1)NC1CCC1 | 11%
48 | C[C@@H]1CN([C@H](C)CO)C(=O)c2ccccc2-c2ccccc2CO[C@@H]1CN(C)Cc1ccccc1C(F)(F)F | 69.6% (active)
49 | COc1cccc(NC(=O)C[C@@H]2CC[C@@H]3[C@H](COc4ccc(NS(=O)(=O)c5cccc(F)c5)cc4C(=O)N3C)O2)c1 | -76.5%
50 | C[C@H]1CC=CC[C@H](c2cccc(Cl)c2)NC(=O)[C@H](Cc2ccccc2)N(C)C(=O)c2ccccc2O1 (mixture of isomers) | -228%
51 | C[C@@H]1CN([C@H](C)CO)C(=O)c2ccccc2-c2ccccc2CO[C@@H]1CN(C)Cc1cccc2c1OCCCO2 | 59.4% (active)
52 | CC(=O)N1CC2(C1)[C@H](c1ccccc1)[C@H](CO)N2C(=O)c1cnccn1 | -10.2%
53 | C[C@@H]1CN([C@@H](C)CO)C(=O)c2ccccc2-c2ccccc2CO[C@H]1CN(C)S(=O)(=O)c1cn(C)cn1 | -9.13%
54 | C[C@@H]1CN([C@H](C)CO)C(=O)CCCn2nncc2CO[C@H]1CN(C)C(=O)c1cc(-c2ccccc2)on1 | -10.9%
55 | C[C@@H]1CN([C@@H](C)CO)C(=O)c2cc(NC(=O)Cc3ccccc3)ccc2O[C@@H](C)CCCCO[C@H]1CN(C)Cc1ccncc1 | 2.97%
56 | COc1ccccc1C(=O)Nc1ccc2c(c1)C(=O)N(C)C[C@H](OC)[C@@H](C)CN(C(C)=O)[C@@H](C)CO2 | 64.2% (active)
57 | COCC(=O)N1[C@H](CO)[C@H](c2ccc(C#CC(C)C)cc2)[C@@H]1CNC(C)=O | 26.8%
58 | COc1ccccc1C#Cc1ccc([C@@H]2[C@@H](CO)N3CCCCN(C(=O)C4CCC4)C[C@H]23)cc1 | 4.8%
59 | CN1C(=O)c2cc(NC(=O)Cc3cccs3)ccc2OC[C@H]2O[C@@H](CC(=O)NCCc3ccncc3)CC[C@@H]21 | -83.9%
60 | Cc1noc(C)c1S(=O)(=O)N(C)C[C@H]1OCc2ccccc2-c2ccccc2C(=O)N([C@H](C)CO)C[C@H]1C | -25.8%
61 | COc1cccc(CNC(=O)[C@H]2[C@H](CO)[C@H]3Cn4c(ccc(-c5cncnc5)c4=O)[C@H]3N2C)c1 | 1.36%
62 | CCCC(=O)N1CCC2(CC1)CN[C@H](CO)c1[nH]c3cc(OC)ccc3c12 | 2.25%
63 | CC(=O)N1[C@H](CO)[C@H](c2ccccc2)[C@@H]1CN(C(=O)c1ccccc1F)C(C)C | 13%
64 | O=C(C[C@@H]1C=C[C@H](NC(=O)c2cnccn2)[C@H](CO)O1)NCc1ccccc1F | 7.69%
65 | CN(C)CC(=O)N1CC2(C1)[C@H](c1ccccc1)[C@H](CO)N2S(C)(=O)=O | -45.5%
66 | C[C@H](CO)N1C[C@H](C)[C@@H](CN(C)S(=O)(=O)c2cn(C)cn2)OCc2ccccc2-c2ccccc2C1=O | 13.5%
67 | O=C(C[C@H]1C[C@@H]2c3cc(NC(=O)C4CCOCC4)ccc3O[C@@H]2[C@@H](CO)O1)NCCN1CCCCC1 | 23.7%
68 | CC(C)(C)[S@@](=O)N1Cc2cc(C(=O)NCc3ccccn3)nc(-c3cccc(-c4ccccc4F)c3)c2[C@H]1CCO | -29.9%
